From article PMC7819943, “Rice protein-binding microarrays: a tool to detect cis-acting elements near promoter regions in rice” come the findings set out here.

The full ranking holds about 68,000 sequences; the median of “fluorescence intensity (a.u.)” is about 9,100, and the highest 2% start at about 16,000. This is one part of a sample in which the highest values are shown more often than they occur.

Sequence of OsWRKY34 (Q0JBA9 entry or part of it): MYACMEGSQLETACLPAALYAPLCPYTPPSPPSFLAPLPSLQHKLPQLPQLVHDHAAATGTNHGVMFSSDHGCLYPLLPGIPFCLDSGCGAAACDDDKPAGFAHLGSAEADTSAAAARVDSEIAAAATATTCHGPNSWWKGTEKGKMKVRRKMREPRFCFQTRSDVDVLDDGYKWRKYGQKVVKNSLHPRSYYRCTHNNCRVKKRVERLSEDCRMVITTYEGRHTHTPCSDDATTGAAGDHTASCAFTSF

This experiment concerns the target OsWRKY34 (Oryza sativa, UniProt Q0JBA9 1-250). In words: protein-binding microarray (RPBM); PBS, 2% BSA, 51.3 ng/ul salmon testes DNA, 50 uM zinc acetate, 200 nM TF, 25 C, 1 h; high values mean tight binding. The following applies: protein: recombinant; tags: N-terminal polyhistidine and DsRed monomer fusion (pET32a); label: CyDye5-dUTP incorporated in the synthesized complementary strand; 3' TTTTT single-stranded linker to array surface; dsDNA, one strand shown. In short, it runs like this:
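Binding signal is defined as the fluorescence intensity of each feature in arbitrary units, read on an Axon 4000B scanner. Transcription factors with N-terminal polyhistidine and DsRed fusions came from E. coli BL21-CodonPlus and were purified on Ni–NTA. They were incubated at 200 nM for 1 h at 25 °C on a custom Agilent array that had been made double-stranded with Cy5-dUTP, with 50 µM zinc acetate present, and the array was washed.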
As for “CGGGGCCCAACGAGGTGGCGCCGTGGCTGGTGGGGCGGGTCGGAGTCACCTAGTGCAG”, the binding signal was 9270 fluorescence intensity (a.u.).
Consider “CCTCCTTTTGACTCAGCAAGTCAATTGTGGTCAACCTGCCCGGAGTCACCTAGTGCAG”, for which the binding signal was 8970 fluorescence intensity (a.u.).
For “GATTTCTTTGTTGATTTTATTGGTTTTCTCCTAATCTTGCCGGAGTCACCTAGTGCAG” the value was 8820 fluorescence intensity (a.u.).
For “GGGCAAGGGGAGCGGATGGGCGGGGAGGAGGCAGGCTGCGCGGAGTCACCTAGTGCAG” the value was 11600 fluorescence intensity (a.u.); for “AGAGATGCGTGTGTAGGCGGCGGGGAGGGGAGGGCTGTGACGGAGTCACCTAGTGCAG”, 17700 fluorescence intensity (a.u.).
As for “CCGTGGTGGTACGCGCGCGCTGCGTACGTTTTTTTTTCTTCGGAGTCACCTAGTGCAG”, the figure is 9450 fluorescence intensity (a.u.); as for “TTGTGTATTGGTGCTGTCGGTGCATGGGTGGTGGTTTTTTCGGAGTCACCTAGTGCAG”, 20700 fluorescence intensity (a.u.); as for “TGGTTTTCTGTTTTCTTGGTTTTGGGTGGTGGCAGTTGACCGGAGTCACCTAGTGCAG”, 23200 fluorescence intensity (a.u.).
On to “ATATATATATATATATATATATGTGTGTGTGTGTGTGTCCCGGAGTCACCTAGTGCAG”, for which the binding signal is 14500 fluorescence intensity (a.u.).
For “AACAGCTCTCGATCTGATCGTCCCCACACCGCACGCTGACCGGAGTCACCTAGTGCAG” the value was 9930 fluorescence intensity (a.u.); for “ATTTCTTGAACAGTTAAATACTTATAAATCCTTCACTTTTCGGAGTCACCTAGTGCAG”, 8050 fluorescence intensity (a.u.).
On to “GATGGCCTTGACCATGCAGAAACAGGCATGGTTTCCTTCGCGGAGTCACCTAGTGCAG”, for which the binding signal is 64500 fluorescence intensity (a.u.).
For “CCTGCCATGTCATGTTTGTACCTAGATACCAGGTATGACGCGGAGTCACCTAGTGCAG” the value was 8960 fluorescence intensity (a.u.); for “CTCATAATAGATTTACTTTTAATGCCGTTGTTTTGTTTTACGGAGTCACCTAGTGCAG”, 9090 fluorescence intensity (a.u.).
For “GGCTGGGTGTTACAACTTTGTCCAAAACATCAATAATTATCGGAGTCACCTAGTGCAG” the value was 8610 fluorescence intensity (a.u.).
On to “AGGAGATGCGGTAGTTTTTTTGGTACTGCGTGCGGTGGGGCGGAGTCACCTAGTGCAG”, for which the binding signal was 8400 fluorescence intensity (a.u.).
Take “CACCTCACCCTCACCCGCACACGCCGACACCCCGACGCGTCGGAGTCACCTAGTGCAG”: the binding signal was 9390 fluorescence intensity (a.u.).
With “TTTAAAACTAGGACCTGAGTAAATATTTTTCTTGAGTTTTCGGAGTCACCTAGTGCAG”, the binding signal was 8040 fluorescence intensity (a.u.).
For “GTGGGCGTGGGCCCCGCGTCCTGTGGTGGTGGTGGGTGCTCGGAGTCACCTAGTGCAG” the value was 9200 fluorescence intensity (a.u.); for “TTATAAGATGTTTTGACTTTGGTCAAAGTCAAACTATTTCCGGAGTCACCTAGTGCAG”, 16600 fluorescence intensity (a.u.); for “TCTTATATGTTATGCAAGTATGTTTCTATCTCGTATCTTCCGGAGTCACCTAGTGCAG”, 16500 fluorescence intensity (a.u.).
Regarding “CTCGTATAGTTAGCTTGGAGGACTGAGCTTTGTGGGTGGGCGGAGTCACCTAGTGCAG”, the binding signal was 8880 fluorescence intensity (a.u.).
Regarding “GGCAGATGTGGACGGAGGGAGGGAGGGAGGGAGAGGGGCACGGAGTCACCTAGTGCAG”, the binding signal was 17100 fluorescence intensity (a.u.).
For “ATATATATATATATATATATATATATATATAGTGGAATGACGGAGTCACCTAGTGCAG”, the binding signal is 12300 fluorescence intensity (a.u.).
As for “TGGGGATGGGGAATTGACCTGGGTAGGGGTGGTAATTGGGCGGAGTCACCTAGTGCAG”, the figure is 16000 fluorescence intensity (a.u.).
For “GGAGGGAGTAGTATATTGGGGATTTTCAGTTGGGTCTGGGCGGAGTCACCTAGTGCAG” the value was 14200 fluorescence intensity (a.u.).
As for “TGTGCCAGTTGTTAGTCATGATCTTCCTGATGTGTCATCCCGGAGTCACCTAGTGCAG”, the binding signal was 8080 fluorescence intensity (a.u.).
For “TCCGACATGCTGCCCTCGATCGAGCTCATCCATCGGCCCTCGGAGTCACCTAGTGCAG” the value was 9550 fluorescence intensity (a.u.); for “GACGCGGCGCAGTGCAACCAACAAACCGGGGCGGGCGGGGCGGAGTCACCTAGTGCAG”, 11800 fluorescence intensity (a.u.).
On to “TTTTCTATTTCCCACTACTTTTCGTCATTTTTCTAATATTCGGAGTCACCTAGTGCAG”, for which the binding signal is 18100 fluorescence intensity (a.u.).
For “ATCTGATTTTTATTTTCAGCATATGCATCGTTTTCATGTTCGGAGTCACCTAGTGCAG”, the binding signal is 10200 fluorescence intensity (a.u.).
As for “TCATCCGGTGCCTGTTGTCTCTTTCTTCTCTCTCACATACCGGAGTCACCTAGTGCAG”, the binding signal is 16600 fluorescence intensity (a.u.).
As for “TCCCCATGCCATGCAAAATAAATATCCATATTACCGTTTCCGGAGTCACCTAGTGCAG”, the figure is 8320 fluorescence intensity (a.u.); as for “ATTGAAACATGATCCGAGTCATAGCCTGACTGGAATTCTTCGGAGTCACCTAGTGCAG”, 9120 fluorescence intensity (a.u.); as for “TTTCGAAATGTTTGACACTGTTGACTTTTTAGCACATGTTCGGAGTCACCTAGTGCAG”, 14200 fluorescence intensity (a.u.).
For “CACTAGGTGAGCAATTTTGTTACCACGTCCATGTGCTGATCGGAGTCACCTAGTGCAG” the value was 8810 fluorescence intensity (a.u.); for “GGTTTGTTTGTCAACCTCGGGGTGGTTGGGTACTTGGGTTCGGAGTCACCTAGTGCAG”, 11000 fluorescence intensity (a.u.); for “AATGGTCAAACATGTGAGAAAAAGTCAACGGCGTTATCTACGGAGTCACCTAGTGCAG”, 15500 fluorescence intensity (a.u.).
As for “CGATCGATCGATCGCGCGCCTCCGCCTATAAATTCTTGCCCGGAGTCACCTAGTGCAG”, the binding signal is 8230 fluorescence intensity (a.u.).
In the case of “CGGCGGAGGAGGAGGTTTCTTGCTCGTTTCTTGGGTTGCGCGGAGTCACCTAGTGCAG”, the binding signal was 10800 fluorescence intensity (a.u.).
For “TGTGCTAAAAAAGTCAACGGTGTCAAATATTTCGAAACGGCGGAGTCACCTAGTGCAG” the value was 14700 fluorescence intensity (a.u.); for “CTGGCTCGCTCTCTCTCTCTCTCTCGTGGTGTGGTGTGGACGGAGTCACCTAGTGCAG”, 9310 fluorescence intensity (a.u.).
